A short description of experiment [1]: A CellTox Green Cytotoxicity Assay to monitor cytotoxicity in HepG2 cells - 0 hour (AID 1224882). Also: % is scaled to controls: 0 for no effect and ±100 for the full control effect; nearly all actives have a fitted effect of over 35% in size. The essentials: (§1)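 Nonlytic assay: viable cells exclude the dye, so fluorescence scales with cell death. HepG2 at 600 cells/well, compounds added after 5 h, signal read across 40 h.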
Experiment [2] in a line: A CellTox Green Cytotoxicity Assay to monitor cytotoxicity in HepG2 cells - 32 hour (AID 1224883). Also: nearly all actives have a fitted effect of over 50% in size. Also: potency is read from the fitted curve at half-maximal effect. In a few lines: as §1
Experiment [3] can be described thus: qHTS RealTime-Glo MT Cell Viability Assay in HepG2 cells - 16 hour (AID 1224885). Also: nearly all actives have a fitted effect of over 50% in size. Also: potency is read from the fitted curve at half-maximal effect. In a few lines: (§2)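 HepG2 cells (600/well) were dispensed with RealTime-Glo reagents, incubated 5 h at 37 °C, then treated with compounds in DMSO for up to 40 h. Nonlytic NanoLuc luminescence reflecting viable cells was read at each stated time point.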
In general terms: qHTS replaces the single test concentration by a dilution series.

Experiment [4] can be described thus: qHTS RealTime-Glo MT Cell Viability Assay in HEK293 cells - 24 hour (AID 1224886). Also: nearly all actives have a fitted effect of over 50% in size. Also: potency is read from the fitted curve at half-maximal effect. In a few lines: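 HEK293 cells seeded with NanoLuc/prosubstrate reagent, rested 5 h at 37 C, then dosed and kept at 37 C up to 40 h. Nonlytic real-time luminescence from viable cells read at 0, 8, 16, 24, 32 and 40 h.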
A short description of experiment [5]: qHTS RealTime-Glo MT Cell Viability Assay in HEK293 cells - 8 hour (AID 1224887). Also: nearly all actives have a fitted effect of over 50% in size. Also: potency is read from the fitted curve at half-maximal effect. The essentials:
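Tox21 screen in HEK293 using RealTime-Glo MT chemistry, with cells and reagent co-dispensed. Luminescence proportional to viable cell number was captured at intervals during 40 h compound exposure at 37 C.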

Experiment [6] can be described thus: A CellTox Green Cytotoxicity Assay to monitor cytotoxicity in HEK293 cells - 16 hour (AID 1224888). Also: nearly all actives have a fitted effect of over 35% in size. Also: potency is read from the fitted curve at half-maximal effect. The essentials:
(§3)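 Seeding of HEK293 cells together with cytotoxicity dye preceded a 5 h incubation at 37 C/5% CO2. Test compounds in DMSO were then added and fluorescence monitored across 40 h.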

A short description of experiment [7]: qHTS RealTime-Glo MT Cell Viability Assay in HepG2 cells - 0 hour (AID 1224889). The essentials: as §2
The nature of experiment [8]: A CellTox Green Cytotoxicity Assay to monitor cytotoxicity in HepG2 cells - 8 hour (AID 1224890). Also: nearly all actives have a fitted effect of over 45% in size. Also: potency is read from the fitted curve at half-maximal effect. The essentials:
as §1

Experiment [9] can be described thus: qHTS assay to identify small molecule antagonists of the estrogen receptor alpha (ER-alpha) signaling pathway using the BG1 cell line in the presence of 0.1 nM 17-beta-estradiol - cell viability counter screen (AID 1259241). Also: nearly all actives have a fitted effect of over 40% in size. Also: potency is read from the fitted curve at half-maximal effect. The essentials: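 VM7Luc4E2, 4,000 cells/well, phenol red-free medium + 10% charcoal-stripped FBS; 24 hr plating; cpd + 0.1 nM E2 final, 22 hr 37C/5% CO2; CellTiter-Fluor 30 min, fluorescence.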

Experiment [10] has as its target Androgen receptor (Homo sapiens) (UniProt P10275). The experiment can be described thus: qHTS assay to identify small molecule antagonists of the androgen receptor (AR) signaling pathway using the MDA cell line in the presence of 0.5 nM R1881 (AID 1259243). In a few lines:
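We exposed MDA-kb2 cells to compounds under 0.5 nM R1881 stimulation for 16 hr at 37C and quantified MMTV-driven luciferase by luminescence.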

Experiment [11] has as its target Estrogen receptor (Homo sapiens) (UniProt P03372). The experiment is described as follows: qHTS assay to identify small molecule antagonists of the estrogen receptor alpha (ER-alpha) signaling pathway using the BG1 cell line in the presence of 0.1 nM 17-beta-estradiol (AID 1259244). Also: nearly all actives have a fitted effect of over 50% in size. Also: potency is read from the fitted curve at half-maximal effect. The essentials: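 VM7Luc4E2; 4xERE-luciferase; 0.1 nM E2 final; 22 h co-incubation, 37C; ONE-Glo luminescence after 30 min at room temperature.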

Experiment [12] can be described thus: qHTS assay to identify small molecule HDAC inhibitors (AID 1259364). Also: potency is read from the fitted curve at half-maximal effect.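 Also: wild-type HCT-116 cells with endogenous class I/II HDAC activity; nearly all actives have a fitted effect of over 45% in size.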 The essentials: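 Relative class I and II HDAC activity is taken from the luminogenic signal in HCT-116 cells, with compound exposure 2 hr and reagent development 30 min at room temperature.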
Experiment [13] in a line: qHTS assay to identify small molecule HDAC inhibitors - cell viability counter screen (AID 1259365). Also: nearly all actives have a fitted effect of over 50% in size. Also: potency is read from the fitted curve at half-maximal effect. The essentials: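 Luminescence from CellTiter-Glo, developed 30min at room temperature, reports viability of wild-type HCT-116 cells treated 2hr with compounds at 37 C and 5% CO2 after overnight plating.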
A short description of experiment [14]: qHTS assay to identify small molecule agonists of the sonic hedgehog signaling (Shh) pathway - cell viability counter screen (AID 1259366). Also: nearly all actives have a fitted effect of over 50% in size. Also: potency is read from the fitted curve at half-maximal effect. In a few lines:
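Cytotoxicity counter screen run in the same wells as the Shh reporter assay. NIH/3T3 cells carrying a Gli1 response element–driven luciferase were treated with DMSO-dissolved compounds for 24hr, and live-cell protease activity was measured with CellTiter-Fluor.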

Experiment [15] can be described thus: qHTS assay to identify small molecule antagonists of the sonic hedgehog signaling (Shh) pathway - cell viability counter screen (AID 1259367). Also: nearly all actives have a fitted effect of over 55% in size. Also: potency is read from the fitted curve at half-maximal effect. The essentials:
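After a 4 hr settling period, 3T3 Gli1-Luc cells were treated with DMSO-dissolved chemicals and conditioned medium, kept 24 hr at 37C in 5% CO2, and assayed for viability by CellTiter-Fluor fluorescence following 1 hr reagent incubation.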

Experiment [16] can be described thus: qHTS assay to identify small molecule agonists of the sonic hedgehog signaling (Shh) pathway (AID 1259368; calls by dose curve;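 also: NIH/3T3-derived 3T3Gli1-Luc cells carrying a stable Gli1-driven firefly luciferase reporter; series mostly up to about 92 µM; % is scaled to controls: 0 for no effect and ±100 for the full control effect; nearly all actives have a fitted effect of over 15% in size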). The essentials: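 Mouse fibroblast (NIH/3T3) reporter cells with stably integrated Gli1-Luc were treated 24 hr with compound; firefly luciferase luminescence served as the read-out.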
Experiment [17] can be described thus: qHTS assay to identify small molecule antagonists of the sonic hedgehog signaling (Shh) pathway (AID 1259369; calls by dose curve; also: nearly all actives have a fitted effect of over 45% in size; also: potency is read from the fitted curve at half-maximal effect). In a few lines:
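Conditioned medium drives Shh signalling in 3T3Gli1-Luc cells; compounds in DMSO co-applied, 24hr at 37 C, then luciferase luminescence.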

Experiment [18] in a line: A CellTox Green Cytotoxicity Assay to monitor cytotoxicity in HEK293 cells - 8 hour (AID 1224884). Also: nearly all actives have a fitted effect of over 35% in size. Also: potency is read from the fitted curve at half-maximal effect. The essentials:
as §3

Experiment [19] can be described thus: qHTS assay to identify small molecule antagonists of the androgen receptor (AR) signaling pathway using the MDA cell line in the presence of 0.5 nM R1881 - cell viability counter screen (AID 1259242). Also: nearly all actives have a fitted effect of over 45% in size. Also: potency is read from the fitted curve at half-maximal effect. The essentials:
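R1881 at 0.5 nM final stimulated MDA-kb2 cells during 16 hr compound treatment at 37C. Cytotoxicity read: CellTiter-Fluor fluorescence after 30 min.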

Experiment [20] can be described thus: qHTS assay to identify small molecule phospholipidosis (PLD) inducers (AID 1259344; active = well fitted curve in the direction sought with a large enough effect; an effect the other way counts as inactive or inconclusive; also: % is scaled to controls: 0 for no effect and ±100 for the full control effect). In a few lines: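 HepG2 cells grown on collagen I take up LipidTOX Red while exposed to compound for 24 h; after fixation they are imaged at 20x and pit metrics are extracted.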

“And” between values parts separate entries of the source, which are not always exact repeats. Identical values can stand only once. Results filed as inconclusive are left out. Some compounds were tested as several samples or in several runs, with calls that do not always agree. The source made the active and inactive calls. Unless noted, calls follow the shape of the dose curve; as a rule, active = well fitted curve in the direction sought with a large enough effect in the repeat runs; inconclusive = weak or mixed curves; inactive = no such curve, though single readings can be large; an effect the other way counts as inactive or inconclusive.

Chain of Androgen receptor (Homo sapiens) (P10275 whole entry, looked up): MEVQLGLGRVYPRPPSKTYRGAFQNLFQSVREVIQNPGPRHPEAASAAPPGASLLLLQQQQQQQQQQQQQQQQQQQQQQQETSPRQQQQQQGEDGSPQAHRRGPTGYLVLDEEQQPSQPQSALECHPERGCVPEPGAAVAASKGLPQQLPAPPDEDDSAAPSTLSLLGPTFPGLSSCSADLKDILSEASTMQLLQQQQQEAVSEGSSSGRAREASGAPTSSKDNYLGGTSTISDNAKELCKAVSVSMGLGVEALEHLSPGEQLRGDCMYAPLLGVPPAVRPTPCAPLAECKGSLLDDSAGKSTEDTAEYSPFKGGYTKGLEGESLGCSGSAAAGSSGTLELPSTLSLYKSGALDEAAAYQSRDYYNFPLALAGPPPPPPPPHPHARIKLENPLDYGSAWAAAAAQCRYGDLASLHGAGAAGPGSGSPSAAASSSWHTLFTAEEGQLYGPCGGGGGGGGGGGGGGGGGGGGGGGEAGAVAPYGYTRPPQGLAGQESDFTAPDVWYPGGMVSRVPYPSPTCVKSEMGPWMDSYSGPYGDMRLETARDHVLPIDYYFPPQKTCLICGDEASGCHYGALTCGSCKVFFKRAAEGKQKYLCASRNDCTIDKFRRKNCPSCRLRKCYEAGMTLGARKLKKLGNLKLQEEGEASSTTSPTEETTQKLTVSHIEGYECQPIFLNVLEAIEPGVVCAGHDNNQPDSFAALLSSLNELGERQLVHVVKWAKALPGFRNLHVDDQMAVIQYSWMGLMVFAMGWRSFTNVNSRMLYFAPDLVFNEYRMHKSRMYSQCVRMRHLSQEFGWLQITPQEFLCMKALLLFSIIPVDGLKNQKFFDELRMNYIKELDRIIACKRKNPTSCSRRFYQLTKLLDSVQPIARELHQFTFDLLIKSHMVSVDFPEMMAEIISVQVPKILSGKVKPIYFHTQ
Chain of Estrogen receptor (Homo sapiens) (P03372 whole entry, looked up): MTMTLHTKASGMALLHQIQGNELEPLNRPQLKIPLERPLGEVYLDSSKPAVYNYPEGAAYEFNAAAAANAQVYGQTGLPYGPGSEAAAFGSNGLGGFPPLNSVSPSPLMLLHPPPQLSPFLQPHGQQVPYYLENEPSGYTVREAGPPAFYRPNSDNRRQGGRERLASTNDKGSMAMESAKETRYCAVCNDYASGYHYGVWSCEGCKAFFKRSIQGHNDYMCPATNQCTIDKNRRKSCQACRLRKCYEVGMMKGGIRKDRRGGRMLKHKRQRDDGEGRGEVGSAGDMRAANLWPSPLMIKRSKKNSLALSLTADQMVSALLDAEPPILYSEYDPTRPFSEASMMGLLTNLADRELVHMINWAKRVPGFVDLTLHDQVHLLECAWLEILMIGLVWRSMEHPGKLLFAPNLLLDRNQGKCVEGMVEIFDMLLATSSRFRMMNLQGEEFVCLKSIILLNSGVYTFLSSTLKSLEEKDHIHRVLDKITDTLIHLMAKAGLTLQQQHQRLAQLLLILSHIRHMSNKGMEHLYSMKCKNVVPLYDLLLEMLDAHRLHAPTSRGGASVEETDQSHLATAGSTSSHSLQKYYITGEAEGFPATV

In the case of `CCCCCCCCCCCCc1ccccc1O`, the Potency entry in experiment [1], in experiment [7], in [9], in experiment [12], in [13] and in experiment [16] was “inactive” each time. In addition, the Potency in experiment [2] is 19.5 µM (active); in [3], “inactive and 34.7 µM (active)”; in experiment [4], 43.1 µM (active) and 49 µM (active); in experiment [5] it was 43.1 µM (active) and 38.9 µM (active); in experiment [6], 43.1 µM (active) and 38.9 µM (active); in [8] it was “inactive and 21.9 µM (active)”. The Potency in experiment [10] was 30.2 µM (active) and 24.3 µM (active); in experiment [11], “inactive and 61.1 µM (active)”; in experiment [14], 60.3 µM (active) and 61.1 µM (active); in experiment [15], 60.3 µM (active) and 61.1 µM (active); in experiment [17] it was 67.7 µM (active) and 34.4 µM (active).

Regarding `Cc1cc(C2(c3cc(C)c(O)cc3C)OS(=O)(=O)c3ccccc32)c(C)cc1O`, the Potency entry in [1], in [2], in experiment [18], in [4], in [5] and in experiment [6] was “inactive” throughout. For the same compound, the Potency result in experiment [8], in [11], in [12], in experiment [13], in experiment [16] and in [17] was “inactive” in each case. For the same compound, the Potency in experiment [9] is 21.7 µM (active) and 15.4 µM (active); in experiment [19], 24.3 µM (active) and 15.4 µM (active); in [14], 24.3 µM (active) and 12.2 µM (active); in experiment [15], 27.3 µM (active) and 13.7 µM (active).

On to `CC1COc2c(N3CCN(C)CC3)c(F)cc3c(=O)c(C(=O)O)cn1c23` (stereo not given), for which the Potency entry in experiment [1], in experiment [2], in experiment [18], in [6], in [8] and in experiment [9] was “inactive” throughout. The Potency result in [19], in experiment [20], in experiment [12], in experiment [13], in [14] and in [15] was “inactive” throughout. Further, the Potency result in experiment [16] and in [17] was “inactive” each time.

`Nc1cc(Cl)c(-c2cc(Cl)c(N)cc2Cl)cc1Cl`: the Potency entry in experiment [1], in [18], in experiment [5], in [6], in experiment [7] and in experiment [8] was “inactive” throughout. Besides, the Potency result in experiment [9], in experiment [13] and in experiment [16] was “inactive” in each case. For the same compound, the Potency in experiment [2] was 17.4 µM (active) and 54.9 µM (active); in experiment [4], 11 µM (active); in experiment [10], 4.32 µM (active) and 2.17 µM (active); in experiment [11], 24.3 µM (active) and 34.4 µM (active); in experiment [15], 54.4 µM (active) and 38.6 µM (active); in [17], 1.09 µM (active) and 864 nM (active).

On to `CN(C)c1ccc(C(=C2C=CC(=[N+](C)C)C=C2)c2ccccc2)cc1`, for which the Potency result in experiment [1], in [18], in experiment [7] and in [20] was “inactive” each time. Moreover, the Potency is 10.7 µM (active) [middle of 4 runs] in experiment [3]; 2.39 µM (active) [middle of 4 runs] in experiment [4]; 13.8 µM (active) and 10.7 µM (active) and 13.4 µM (active) in experiment [5]; 21.9 µM (active) and 8.49 µM (active) in experiment [8]; 30.6 µM (active) and 15 µM (active) in experiment [9]; 27.3 µM (active) and 2.98 µM (active) in experiment [19]. Also, the Potency is 24.3 µM (active) and inactive and 13.3 µM (active) in experiment [12]; 61.1 µM (active) and inactive in [13]; 4.73 µM (active) [middle of 4 runs] in [14]; 2.98 µM (active) [middle of 4 runs] in experiment [15]; 172 nM (active) and 376 nM (active) and 237 nM (active) in experiment [17].

Turning to `COC(=O)/C=C/c1ccccc1`, the Potency entry in experiment [1], in [2], in experiment [3], in experiment [4], in experiment [5] and in experiment [7] was “inactive” throughout. Further, the Potency entry in experiment [8], in experiment [9], in experiment [19], in [11], in experiment [12] and in experiment [13] was “inactive” in each case. In addition, the Potency entry in experiment [14], in [15] and in experiment [16] was “inactive” throughout. Further, the Potency result in experiment [18] was “inactive and 34.7 µM (active)”; in experiment [17], “inactive and 21.7 µM (active)”.

For `CCC(=O)/C=C/C1C(C)=CCCC1(C)C` (stereo not given), the Potency result in experiment [1], in experiment [2], in [3], in [4], in [5] and in experiment [7] was “inactive” each time. The Potency entry in [8], in experiment [9], in [19], in [12], in [13] and in [14] was “inactive” in each case. The Potency entry in experiment [15], in [16] and in experiment [17] was “inactive” each time. For the same compound, in experiment [18], the Potency was 39 µM (active) and inactive.

Source of the values: PubChem BioAssay (Tox21).
